Measurements published in article PMC8384837, “Expanding the binding specificity for RNA recognition by a PUF domain”.
Changes are numbered by the printed parent chain.

What was measured:
Assay in all cases: yeast three-hybrid, YBZ-1, SC-Leu-His + 0.5 mM 3-AT, 4 days
Conditions in all cases: tags: N-Gal4 AD-HA kept; label: inside an RPR1-promoter hybrid RNA with tandem MS2 sites; ssRNA
PUM1 PUF domain R5-QVI = PUM1 PUF domain R5-QVI (Homo sapiens, UniProt Q14671 828-1176, C1007Q;R1008V;Q1011I)
Summary of the method: (§1)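 Pumilio-1 PUF domain libraries, randomized (NNK) at the three base-contacting residues of each repeat, were co-expressed with matching RNA elements from a centromeric plasmid in strain YBZ-1 (LexA–MS2 coat fusion, HIS3 reporter). Transformants were plated on SC-Leu (input) and SC-Leu-His + 0.5 mM 3-AT (selection) for four days, and repeat regions were PCR-amplified and Illumina-sequenced. The interaction score is the log2 change in variant frequency from input to selection, with pseudocount 1 where absent.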

PUM1 PUF domain R5-RMC = PUM1 PUF domain R5-RMC (Homo sapiens, UniProt Q14671 828-1176, C1007R;R1008M;Q1011C)
Summary of the method: as §1

PUM1 PUF domain R5-PRD = PUM1 PUF domain R5-PRD (Homo sapiens, UniProt Q14671 828-1176, C1007P;Q1011D)
Summary of the method: as §1

PUM1 PUF domain R5-TAR = PUM1 PUF domain R5-TAR (Homo sapiens, UniProt Q14671 828-1176, C1007T;R1008A;Q1011R)
Summary of the method: as §1

PUM1 PUF domain R5-RAK = PUM1 PUF domain R5-RAK (Homo sapiens, UniProt Q14671 828-1176, C1007R;R1008A;Q1011K)
Summary of the method: as §1

PUM1 PUF domain R1-QVR = PUM1 PUF domain R1-QVR (Homo sapiens, UniProt Q14671 828-1176, S863Q;R864V;Q867R)
Summary of the method: as §1

PUM1 PUF domain R3-GFL = PUM1 PUF domain R3-GFL (Homo sapiens, UniProt Q14671 828-1176, C935G;R936F;Q939L)
Summary of the method: as §1

PUM1 PUF domain R3-SRL = PUM1 PUF domain R3-SRL (Homo sapiens, UniProt Q14671 828-1176, C935S;Q939L)
Summary of the method: as §1

PUM1 PUF domain R1-NKR = PUM1 PUF domain R1-NKR (Homo sapiens, UniProt Q14671 828-1176, S863N;R864K;Q867R)
Summary of the method: as §1

PUM1 PUF domain R2-AWY = PUM1 PUF domain R2-AWY (Homo sapiens, UniProt Q14671 828-1176, N899A;Y900W;Q903Y)
Summary of the method: as §1

PUM1 PUF domain R6-DWE = target: T1, PUM1 PUF domain R6-DWE (Homo sapiens, UniProt Q14671 828-1176, N1043D;Y1044W;Q1047E)
T1 sequence: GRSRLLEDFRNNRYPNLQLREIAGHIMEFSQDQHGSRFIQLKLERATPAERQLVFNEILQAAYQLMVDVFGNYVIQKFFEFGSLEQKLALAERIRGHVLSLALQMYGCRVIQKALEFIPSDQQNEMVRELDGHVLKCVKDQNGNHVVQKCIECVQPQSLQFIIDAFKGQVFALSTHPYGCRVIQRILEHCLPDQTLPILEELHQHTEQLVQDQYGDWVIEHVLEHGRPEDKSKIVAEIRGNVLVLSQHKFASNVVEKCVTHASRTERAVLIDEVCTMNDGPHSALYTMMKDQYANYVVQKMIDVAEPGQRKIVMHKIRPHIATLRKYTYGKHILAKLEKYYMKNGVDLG
Summary of the method: as §1

PUM1 PUF domain R6-VYL = target: T2, PUM1 PUF domain R6-VYL (Homo sapiens, UniProt Q14671 828-1176, N1043V;Q1047L)
T2 sequence: T1 sequence with D216V, W217Y, E220L
Summary of the method: as §1

PUM1 PUF domain R4-WGT = PUM1 PUF domain R4-WGT (Homo sapiens, UniProt Q14671 828-1176, N971W;H972G;Q975T)
Summary of the method: as §1

PUM1 PUF domain R4-NRV = PUM1 PUF domain R4-NRV (Homo sapiens, UniProt Q14671 828-1176, H972R;Q975V)
Summary of the method: as §1

PUM1 PUF domain R4-WGR = PUM1 PUF domain R4-WGR (Homo sapiens, UniProt Q14671 828-1176, N971W;H972G;Q975R)
Summary of the method: as §1

PUM1 PUF domain R3-FCS = PUM1 PUF domain R3-FCS (Homo sapiens, UniProt Q14671 828-1176, C935F;R936C;Q939S)
Summary of the method: as §1

Sequence: GGCUAGAACUAGUGGAUCCCCCGGCGCCCGGCGGCUCGAGCCCGGGUAAGUGUGAAUAGUCUGCAUGCCGCCGGGCGCCAUGCCUGCAGGUCGACUCUAGAAAACAUG
- binding signal (PUM1 PUF domain R5-QVI): 4.41 log2 enrichment (interaction score)

Sequence: GGCUAGAACUAGUGGAUCCCCCGGCGCCCGGCGGCUCGAGCCCGGGUAAGUGUUAAUAGUCUGCAUGCCGCCGGGCGCCAUGCCUGCAGGUCGACUCUAGAAAACAUG
- binding signal (PUM1 PUF domain R5-RMC): 3.38 log2 enrichment (interaction score)
- binding signal (PUM1 PUF domain R5-PRD): 3.07 log2 enrichment (interaction score)
- binding signal (PUM1 PUF domain R5-TAR): 1.21 log2 enrichment (interaction score)
- binding signal (PUM1 PUF domain R5-RAK): 3.4 log2 enrichment (interaction score)

Sequence: GGCUAGAACUAGUGGAUCCCCCGGCGCCCGGCGGCUCGAGCCCGGGUAAGUGUAAAUUGUCUGCAUGCCGCCGGGCGCCAUGCCUGCAGGUCGACUCUAGAAAACAUG
- binding signal (PUM1 PUF domain R1-QVR): 1.47 log2 enrichment (interaction score)

Sequence: GGCUAGAACUAGUGGAUCCCCCGGCGCCCGGCGGCUCGAGCCCGGGUAAGUGUAAUUAGUCUGCAUGCCGCCGGGCGCCAUGCCUGCAGGUCGACUCUAGAAAACAUG
- binding signal (PUM1 PUF domain R3-GFL): 2.59 log2 enrichment (interaction score)
- binding signal (PUM1 PUF domain R3-SRL): 1.51 log2 enrichment (interaction score)

Sequence: GGCUAGAACUAGUGGAUCCCCCGGCGCCCGGCGGCUCGAGCCCGGGUAAGUGUAAAUGGUCUGCAUGCCGCCGGGCGCCAUGCCUGCAGGUCGACUCUAGAAAACAUG
- binding signal (PUM1 PUF domain R1-NKR): 1.8 log2 enrichment (interaction score)

Sequence: GGCUAGAACUAGUGGAUCCCCCGGCGCCCGGCGGCUCGAGCCCGGGUAAGUGUAAAAAGUCUGCAUGCCGCCGGGCGCCAUGCCUGCAGGUCGACUCUAGAAAACAUG
- binding signal (PUM1 PUF domain R2-AWY): 3.08 log2 enrichment (interaction score)

Sequence: GGCUAGAACUAGUGGAUCCCCCGGCGCCCGGCGGCUCGAGCCCGGGUAAGUGAAAAUAGUCUGCAUGCCGCCGGGCGCCAUGCCUGCAGGUCGACUCUAGAAAACAUG
- binding signal (PUM1 PUF domain R6-DWE): 2.98 log2 enrichment (interaction score)
- binding signal (PUM1 PUF domain R6-VYL): 6.07 log2 enrichment (interaction score)

Sequence: GGCUAGAACUAGUGGAUCCCCCGGCGCCCGGCGGCUCGAGCCCGGGUAAGUGUAUAUAGUCUGCAUGCCGCCGGGCGCCAUGCCUGCAGGUCGACUCUAGAAAACAUG
- binding signal (PUM1 PUF domain R4-WGT): 4.02 log2 enrichment (interaction score)
- binding signal (PUM1 PUF domain R4-NRV): 2.52 log2 enrichment (interaction score)
- binding signal (PUM1 PUF domain R4-WGR): 3.49 log2 enrichment (interaction score)

Sequence: GGCUAGAACUAGUGGAUCCCCCGGCGCCCGGCGGCUCGAGCCCGGGUAAGUGUAAAUCGUCUGCAUGCCGCCGGGCGCCAUGCCUGCAGGUCGACUCUAGAAAACAUG
- binding signal (PUM1 PUF domain R1-QVR): 3.01 log2 enrichment (interaction score)
- binding signal (PUM1 PUF domain R1-NKR): 3.94 log2 enrichment (interaction score)

Sequence: GGCUAGAACUAGUGGAUCCCCCGGCGCCCGGCGGCUCGAGCCCGGGUAAGUGUAAGUAGUCUGCAUGCCGCCGGGCGCCAUGCCUGCAGGUCGACUCUAGAAAACAUG
- binding signal (PUM1 PUF domain R3-FCS): 5.25 log2 enrichment (interaction score)
